Anesthetic bind: candidate novel general anesthetic via apoferritin binding. P02791. apoferritin/1-aminoanthracene competitive binding, fluorescence. Potency, µM (highest dose often 77.5 µM), for inactives: at the highest dose activity change, negative = displacement, most hits filed as inhibitors. actives 0.074% (n = 350,000). AID 485281; note: % is set by controls: 0 for no effect and ±100 for the full control effect; nearly all actives have a fitted effect of over 20% in size
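Steps: apoferritin (10 uM) was premixed with half-saturated 1-AMA in PBS, compounds were pin-transferred, plates stood 10 min at room temperature, fluorescence was read at 380/535 nm, and curves were fitted with a Hill equation.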
mIDH1 inhibitor: human IDH1 R132H inhibition; actives 0.093% (n = 390,000); IDH1-R132H enzyme, NADPH consumption, diaphorase/resazurin fluorescence; Potency, µM (highest dose often 76.6 µM), for the others: at the top dose activity change, negative = inhibition, hits mostly inhibitors; O75874; note: % is set by controls: 0 for no effect and ±100 for the full control effect; nearly all actives have a fitted effect of over 65% in size
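IDH1-R132H (0.5 ug/mL) preincubated 30 min with compound, then NADPH (0.016 mM) and alpha-KG (2 mM) added; 80 min at RT, pH 7.5. Remaining NADPH coupled via diaphorase/resazurin to fluorescence (540/590 nm); concentration-response curves normalized to no-enzyme control.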
TrxR1 substrate: substrates of rat thioredoxin reductase 1 | O89049 | purified TrxR1 substrate turnover, NADPH consumption readout | Potency, µM (top dose mostly 114 µM), for inactives: at the highest dose activity change, negative = substrate turnover | actives 0.01% (n = 390,000) | AID 588456; note: % is set by controls: 0 for no effect and ±100 for the full control effect; nearly all actives have a fitted effect of over 50% in size
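Rat TrxR1, dispensed at 90 nM, was prereduced with 400 uM NADPH (final) for 5 min at ~22 deg C, then incubated with compound 15 min before 400 uM selenite. A first-read NADPH fluorescence drop versus no-compound background flagged substrates.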
Glioma ERSR ind: induces the endoplasmic reticulum stress response in human glioma cells. AID 602332. Potency, µM, for the others: at the highest dose activation, usual class: activators. actives 0.02% (n = 420,000). U87-MG GRP78 promoter luciferase reporter, 16 h; note: series mostly up to about 76 µM; % of control where 0% means no effect; nearly all actives have a fitted effect of over 35% in size
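Stably transfected U87-MG human glioma cells carrying a GRP78-based luminescent sensor were seeded at 1000 cells/well, pin-dosed with compounds and incubated 16 h. Luciferase reagent was then added, and end-point luminescence was read after 10 min at room temperature.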
ALOX12 inh: ALOX12 (human) lipoxygenase inhibition | P18054 | purified 12hLO, xylenol orange hydroperoxide absorbance | Potency, µM (series often up to 108 µM), inactives show at the highest dose activity change, negative = inhibition, most hits filed as inhibitors | actives 1.1% (n = 580,000) | AID 1671190; note: % is set by controls: 0 for no effect and ±100 for the full control effect
Target sequence (P18054 whole entry, looked up): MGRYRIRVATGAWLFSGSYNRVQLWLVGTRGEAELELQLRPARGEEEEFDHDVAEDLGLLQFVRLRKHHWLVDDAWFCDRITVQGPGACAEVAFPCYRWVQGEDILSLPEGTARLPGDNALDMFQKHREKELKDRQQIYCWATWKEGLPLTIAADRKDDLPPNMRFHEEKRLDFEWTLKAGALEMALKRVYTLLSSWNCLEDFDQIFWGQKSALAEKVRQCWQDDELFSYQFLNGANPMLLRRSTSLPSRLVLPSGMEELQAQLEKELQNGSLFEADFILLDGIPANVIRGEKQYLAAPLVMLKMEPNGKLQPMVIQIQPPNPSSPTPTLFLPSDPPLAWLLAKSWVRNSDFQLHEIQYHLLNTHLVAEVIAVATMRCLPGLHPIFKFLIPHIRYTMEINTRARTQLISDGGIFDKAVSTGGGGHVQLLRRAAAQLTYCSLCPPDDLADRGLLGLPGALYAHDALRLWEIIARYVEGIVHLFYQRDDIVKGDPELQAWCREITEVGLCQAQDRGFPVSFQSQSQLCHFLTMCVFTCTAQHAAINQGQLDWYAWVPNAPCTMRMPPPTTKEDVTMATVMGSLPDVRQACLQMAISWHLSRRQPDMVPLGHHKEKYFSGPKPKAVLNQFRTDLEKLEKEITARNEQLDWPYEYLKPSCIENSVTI
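Purified human 12hLO (150 nM final) in 25 mM Hepes, 0.01% Triton X-100, pH 7.0 was preincubated 15 min at room temperature with compound. Then 40 uM arachidonic acid was added, 30 min. Hydroperoxide was read by Fe-XO absorbance ratio 573/405 nm.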
rTrxR1 inhibitor: blocks rat thioredoxin reductase 1 | O89049 | recombinant rTrxR1, NADPH fluorescence consumption, selenite substrate | Potency, µM (highest dose often 114 µM), inactives show top-dose activity change, negative = inhibition, actives largely listed as inhibitors | actives 1% (n = 390,000) | AID 588453; note: % is set by controls: 0 for no effect and ±100 for the full control effect; nearly all actives have a fitted effect of over 65% in size
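Rat TrxR1 (90 nM in the dispensed reagent) was pre-reduced with 400 uM NADPH for 5 min at room temperature, then incubated with compound for 15 min. After 400 uM selenite was added, NADPH fluorescence (Ex 340/Em 450 nm) was followed for 8 min.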
* marks the source's active call; other numbers are inactive results; ? = inconclusive; . = not tested or not shown; [ ] = remark or other dose. Shown are actives, neighbours in structure and some others; about 1.7% of the full set was active somewhere. Calls come from the whole dose curve; as a rule, active = well fitted curve in the direction sought with a large enough effect; inconclusive = small, poorly fitted or top-dose-only effect, or another doubt; inactive = no such curve, though single readings can be large; an effect the other way counts as inactive or inconclusive. Potency is the fitted concentration of half-maximal effect.

SMILES	Anesthetic bind	mIDH1 inhibitor	TrxR1 substrate	Glioma ERSR ind	ALOX12 inh	rTrxR1 inhibitor
CCCNc1c(NC(=O)Cc2ccccc2)c(=O)oc2ccccc12	.	.	.	.	-8.0%	.
CC(=O)c1cccc(NC(=O)Cn2c(=O)c3c(ncn3CC(C)C)n(Cc3ccccc3)c2=O)c1	.	.	.	.	14.1%	.
Cc1ccc(NC(=O)Cn2nc(-c3ccccc3Cl)ccc2=O)c(Br)c1	10µM*	1.6%	-5.1%[57.1 µM]	-1.6%	13.2%	7.0%[57.1 µM]
Cc1cc(O)c2c(CSc3nc(C)cc(C)c3C#N)cc(=O)oc2c1	.	.	.	.	-7.5%	.
COCc1cc(C[C@@H]2CC[C@H](O)[C@@H](CNC(=O)C3CCCC3)O2)no1	.	.	.	.	-23.1%[176 µM]	.
O=C(CCl)N1N=C(c2cccs2)CC1c1ccco1 (centres undefined)	-10.3%	-3.8%	-10.0%	-14.3%	-29.4%	14.1µM*
Cc1cccc(N(C(=O)CCC(=O)Nc2cc(C)on2)C(C(=O)NC2CCCC2)c2cccnc2)c1 (centres undefined)	-8.3%	-26.5%	-11.9%[57.1 µM]	-4.5%	5.1%	29.3%[57.1 µM]
O=C1N(Cc2ccccc2)CC2(Br)COCOC12O (centres undefined)	.	6.1%	8.2%[11.4 µM]	-3.2%	?	2.24µM*
Cc1ccc(NC(=O)Cn2nc3c(cc2=O)CCCCC3)c(Cl)c1	.	.	.	.	15.3%	.
CCCNC(=O)N1CCc2cc(OC)c(OC)cc2C1CNC(=O)c1ccccc1C (centres undefined)	.	.	.	.	38.7%	.
Cc1cccc(-n2c(=O)c3c(cc(C)n3C)n(CC(=O)Nc3c(C)cccc3C)c2=O)c1	.	.	.	.	70.8µM*	.
O=C(O)c1ccc(-n2cc(-c3cc4ccccc4oc3=O)[nH]c2=S)cc1	-10.2%	1.6%	81.5%	2.2%	31.6µM*	-39.6%
N#C/C(=N\Nc1ccc(Cl)cc1)C(N)=S	-4.5%	-1.2%	-10.7%	-1.0%	?	?
O=[N+]([O-])c1ccc(/C=N/N=C/c2ccc([N+](=O)[O-])o2)o1	-7.4%	1.5%	3.7%[57.1 µM]	-14.5%	-2.3%	2.51µM*
O=C(Cc1ccccc1)Nc1c(C(=O)Nc2ccccc2F)oc2ccccc12	-7.6%	-4.9%	13.3%	-1.3%	?	15.3%
COc1ccc(OC)c(-n2c(-c3cccc(O)c3)n[nH]c2=S)c1	-8.4%	3.6%	12.6%	1.4%	3.55µM*	?
CCOC(=O)N1CCN(C(=O)c2sc(C(C)C)nc2C)CC1	.	.	.	.	20.4%	.
O=[N+]([O-])c1ccc(S(=O)(=O)CC(CN2CCCCC2)N2CCCCC2)cc1 (centres undefined)	-10.4%	9.1%	-5.8%	-3.2%	0.3%	2.51µM*
COc1cnc(CSc2ncccn2)cc1OCC(=O)N1CCc2ccccc21	.	.	.	.	-41.7%	.
O=C(N[C@@H]1CCC[C@@H]1C(=O)NCc1ccc2c(c1)OCO2)c1ccncc1	.	.	.	.	3.0%	.
Cc1c(/C=C(/C#N)c2ccccn2)cc(C#N)n1C	.	.	.	.	35.5µM*	.
Cc1cc(Cl)ccc1OC(C)C(=O)Nc1ccc(C(=O)Nc2ccccc2C(=O)O)cc1 (centres undefined)	-14.5%	16.7%	-3.3%	1.1%	50.1µM*	6.2%
CC(Cc1ccccc1)=NNS(=O)(=O)c1ccc([N+](=O)[O-])cc1	.	-5.7%	-2.6%	-3.8%	20µM*	7.7%
COc1ccc(OC)c2c1C(=O)C(Cl)=C(Cl)C2=O	-3.1%	-4.7%	-4.9%	-11.9%	?	0.159µM*
CCOc1ccc(C(=O)NCc2ccncc2)cc1	-4.4%	0.8%	6.1%[57.1 µM]	4.3%	-0.7%	8.4%[57.1 µM]
